Assay [1] can be described thus: NCI Yeast Anticancer Drug Screen. Data for the rad50 strain (AID 155).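 Further: 0% = growth of vehicle-only cultures of the same strain.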 Conditions: S. cerevisiae rad50 strain growth inhibition, active compounds read high. The procedure, abridged:
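Readout: growth inhibition relative to vehicle-treated cultures. Compound exposure was carried out in a genetically defined yeast strain deficient in DNA damage repair.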

The nature of assay [2]: NCI Yeast Anticancer Drug Screen. Data for the mec2-1 strain (AID 157). Conditions: S. cerevisiae mec2-1 strain, active compounds read high. The procedure, abridged: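 Mutant yeast (mec2-1) grown with compound; growth inhibition relative to vehicle control reported.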
Assay [3] is described as follows: NCI Yeast Anticancer Drug Screen. Data for the sgs1 mgt1 strain (AID 161).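 Further: 0% = growth of cultures given vehicle only.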 Conditions: S. cerevisiae sgs1 mgt1 strain, active compounds read high. The procedure, abridged:
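Percent growth inhibition was derived by comparing compound-exposed mutant yeast with vehicle-exposed cultures. The strain carries alterations in DNA damage repair.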

Assay [4] can be described thus: NCI Yeast Anticancer Drug Screen. Data for the cln2 rad14 strain (AID 165).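 Further: 0% = growth equal to vehicle treated cultures.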 Conditions: S. cerevisiae cln2 rad14 strain, active compounds read high. The procedure, abridged:
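Readout is yeast growth inhibition versus vehicle-treated controls, using a strain with cln2 and rad14 alterations exposed to compound.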

Assay [5] can be described thus: NCI Yeast Anticancer Drug Screen. Data for the bub3 strain (AID 167). Conditions: S. cerevisiae bub3 mutant strain, active compounds read high. The procedure, abridged:
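Readout: yeast growth inhibition, expressed relative to vehicle-only wells. The test organism is a mutant strain from a panel with lesions in DNA repair or checkpoint genes.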

Assay [6] in a line: NCI Yeast Anticancer Drug Screen. Data for the mlh1 rad18 strain (AID 175). Conditions: S. cerevisiae mlh1 rad18 strain growth inhibition, active compounds read high. The method, boiled down:
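Genetically defined yeast (DNA repair-deficient) exposed to compounds; growth inhibition determined relative to vehicle.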

[7] abbreviates: at 5.0 µM (retest, dose inferred, filed as 0.5).
The mark [8] stands for this setting: at 50.0 µM (retest, dose inferred, filed as 5.0).

The panel holds about 79,000 compounds, 15% with a hit somewhere; the sample as a whole holds those more often. Values without a mark were called inactive. Activity calls are given as the source filed them. No stated cut-off is given here; in the data, active means growth inhibition above about 70%; inactive means the rest.

In the case of `O=C(CCN(Cc1ccccc1)Cc1ccccc1)c1ccc2ccccc2c1`, the growth inhibition is 30% in assay [1] (setting [7]); 55% in assay [1] (setting [8]); 76.2% (active) in assay [1] (at 50.0 µM); 28% in assay [2] (setting [7]); 58% in assay [2] (setting [8]); 55.6% in assay [2] (at 50.0 µM). In addition, the growth inhibition in assay [3] (setting [7]) was 59%; in assay [3] (setting [8]) it was 89% (active); in assay [3] (at 50.0 µM), 90.6% (active); in assay [4] (setting [7]), 33%; in assay [4] (setting [8]), 61%; in assay [4] (at 50.0 µM), 83.8% (active). The growth inhibition was 45% in assay [5] (setting [7]); 69% in assay [5] (setting [8]); 60.1% in assay [5] (at 50.0 µM); 35% in assay [6] (setting [7]); 68% in assay [6] (setting [8]); 81.4% (active) in assay [6] (at 50.0 µM).
As for `C=C1C(=O)OC2C/C(C)=C/CC/C(C)=C/CCC3(COC(C)=O)OC3CC12` (stereo not given), the growth inhibition in assay [1] (setting [7]) is 4%; in assay [1] (setting [8]), 98% (active); in assay [1] (at 50.0 µM) it was 92.7% (active); in assay [2] (setting [7]), 14%; in assay [2] (setting [8]), 98% (active); in assay [2] (at 50.0 µM), 94.2% (active). Further, the growth inhibition in assay [3] (setting [7]) was 10%; in assay [3] (setting [8]), 97% (active); in assay [3] (at 50.0 µM) it was 94.2% (active); in assay [4] (setting [7]), 1%; in assay [4] (setting [8]), 95% (active); in assay [4] (at 50.0 µM), 92.5% (active). For the same molecule, the growth inhibition in assay [5] (setting [7]) is 11%; in assay [5] (setting [8]) it was 97% (active); in assay [5] (at 50.0 µM), 93.2% (active); in assay [6] (setting [7]), 37%; in assay [6] (setting [8]) it was 98% (active); in assay [6] (at 50.0 µM) it was 92.8% (active).
Turning to `Nc1ccccc1SCc1csc(-c2ccc(Cl)cc2)n1`, the growth inhibition in assay [1] (setting [7]) was -4%; in assay [1] (setting [8]), 98% (active); in assay [1] (at 50.0 µM), 97.9% (active); in assay [2] (setting [7]) it was -3%; in assay [2] (setting [8]), 98% (active); in assay [2] (at 50.0 µM), 97.3% (active). For the same molecule, the growth inhibition is 2% in assay [3] (setting [7]); 98% (active) in assay [3] (setting [8]); 98.5% (active) in assay [3] (at 50.0 µM); -10% in assay [4] (setting [7]); 97% (active) in assay [4] (setting [8]); 97.2% (active) in assay [4] (at 50.0 µM). The growth inhibition in assay [5] (setting [7]) is 2%; in assay [5] (setting [8]), 98% (active); in assay [5] (at 50.0 µM) it was 97.1% (active); in assay [6] (setting [7]), 2%; in assay [6] (setting [8]), 98% (active); in assay [6] (at 50.0 µM), 97.6% (active).
In the case of `CN(C)CCCNc1ccc(O)c2sc3ccccc3c(=O)c12`, the growth inhibition in assay [1] (setting [7]) was 4%; in assay [1] (setting [8]), 14%; in assay [1] (at 50.0 µM), 69.7%; in assay [2] (setting [7]), -5%; in assay [2] (setting [8]), 33%; in assay [2] (at 50.0 µM), 34.6%. Moreover, the growth inhibition is -5% in assay [3] (setting [7]); 20% in assay [3] (setting [8]); 63.6% in assay [3] (at 50.0 µM); -3% in assay [4] (setting [7]); -11% in assay [4] (setting [8]); 15.6% in assay [4] (at 50.0 µM). For the same molecule, the growth inhibition is 5% in assay [5] (setting [7]); 25% in assay [5] (setting [8]); 24.4% in assay [5] (at 50.0 µM); 0% in assay [6] (setting [7]); 23% in assay [6] (setting [8]); 72% (active) in assay [6] (at 50.0 µM).
For `O=C1c2c(O)ccc(O)c2C(=O)c2c(O)ccc(O)c21`, the growth inhibition was -23% in assay [1] (setting [7]); 22% in assay [1] (setting [8]); 21.4% in assay [1] (at 50.0 µM); 1% in assay [2] (setting [7]); -12% in assay [2] (setting [8]); 18.2% in assay [2] (at 50.0 µM). Further, the growth inhibition in assay [3] (setting [7]) is -12%; in assay [3] (setting [8]) it was 10%; in assay [3] (at 50.0 µM), 12.3%; in assay [4] (setting [7]), -10%; in assay [4] (setting [8]), -2%; in assay [4] (at 50.0 µM) it was 41%. The growth inhibition in assay [5] (setting [7]) was -14%; in assay [5] (setting [8]) it was 8%; in assay [5] (at 50.0 µM) it was 16.5%; in assay [6] (setting [7]), 8%; in assay [6] (setting [8]), -2%; in assay [6] (at 50.0 µM) it was 4.25%.
As to `CC(C)CC(CC(C)C)OP(=O)(O)OC(CC(C)C)CC(C)C`, the growth inhibition in assay [1] (setting [7]) is 7%; in assay [1] (setting [8]) it was 76% (active); in assay [1] (at 50.0 µM), 80.1% (active); in assay [2] (setting [7]), 11%; in assay [2] (setting [8]) it was 72% (active); in assay [2] (at 50.0 µM), 82.5% (active). Also, the growth inhibition was 9% in assay [3] (setting [7]); 71% (active) in assay [3] (setting [8]); 77.2% (active) in assay [3] (at 50.0 µM); 13% in assay [4] (setting [7]); 78% (active) in assay [4] (setting [8]); 85% (active) in assay [4] (at 50.0 µM). For the same molecule, the growth inhibition in assay [5] (setting [7]) was 9%; in assay [5] (setting [8]), 78% (active); in assay [5] (at 50.0 µM) it was 70.5% (active); in assay [6] (setting [7]) it was 9%; in assay [6] (setting [8]), 82% (active); in assay [6] (at 50.0 µM), 79.3% (active).
As for `O=C(O)c1c2c(cc3c1CC1(Cc4cc5c(cc4C1=O)CCC5)C3)CCC2` (stereo not given), the growth inhibition is 67% in assay [1] (setting [7]); 67% in assay [1] (setting [8]); 89.4% (active) in assay [1] (at 50.0 µM); 58% in assay [2] (setting [7]); 58% in assay [2] (setting [8]); 87.5% (active) in assay [2] (at 50.0 µM). In addition, the growth inhibition in assay [3] (setting [7]) is 57%; in assay [3] (setting [8]), 57%; in assay [3] (at 50.0 µM) it was 87.3% (active); in assay [4] (setting [7]) it was 37%; in assay [4] (setting [8]), 37%; in assay [4] (at 50.0 µM), 88.7% (active). Also, the growth inhibition in assay [5] (setting [7]) was 42%; in assay [5] (setting [8]) it was 42%; in assay [5] (at 50.0 µM), 87.2% (active); in assay [6] (setting [7]), 55%; in assay [6] (setting [8]), 55%; in assay [6] (at 50.0 µM) it was 86.5% (active).
With `Cc1ccc(O)c(Cc2ccccc2Cl)c1`, the growth inhibition was -2% in assay [1] (setting [7]); 99% (active) in assay [1] (setting [8]); 99.3% (active) in assay [1] (at 50.0 µM); -7% in assay [2] (setting [7]); 99% (active) in assay [2] (setting [8]); 99.3% (active) in assay [2] (at 50.0 µM). Further, the growth inhibition was -4% in assay [3] (setting [7]); 98% (active) in assay [3] (setting [8]); 99.5% (active) in assay [3] (at 50.0 µM); -19% in assay [4] (setting [7]); 99% (active) in assay [4] (setting [8]); 99% (active) in assay [4] (at 50.0 µM). Also, the growth inhibition is -13% in assay [5] (setting [7]); 99% (active) in assay [5] (setting [8]); 92.7% (active) in assay [5] (at 50.0 µM); -5% in assay [6] (setting [7]); 99% (active) in assay [6] (setting [8]); 99% (active) in assay [6] (at 50.0 µM).
Consider `Cc1cc(-c2ccccc2)nc2nc3ccccc3n12`, for which the growth inhibition in assay [1] (setting [7]) is 2%; in assay [1] (setting [8]), 30%; in assay [1] (at 50.0 µM), 7.95%; in assay [2] (setting [7]), 16%; in assay [2] (setting [8]) it was 21%; in assay [2] (at 50.0 µM), 5.8%. Also, the growth inhibition in assay [3] (setting [7]) is -11%; in assay [3] (setting [8]) it was 67%; in assay [3] (at 50.0 µM) it was 12.4%; in assay [4] (setting [7]), 14%; in assay [4] (setting [8]), 43%; in assay [4] (at 50.0 µM), -30.7%. Moreover, the growth inhibition in assay [5] (setting [7]) was 21%; in assay [5] (setting [8]), 82% (active); in assay [5] (at 50.0 µM), 29.2%; in assay [6] (setting [7]), -6%; in assay [6] (setting [8]), 45%; in assay [6] (at 50.0 µM), 31.6%.
With `CC1SC(=S)N(c2ccc(Cl)cc2)C1=O` (stereo not given), the growth inhibition in assay [1] (setting [7]) is 4%; in assay [1] (setting [8]), 68%; in assay [1] (at 50.0 µM), 71% (active); in assay [2] (setting [7]) it was 0%; in assay [2] (setting [8]) it was 31%; in assay [2] (at 50.0 µM), 80.7% (active). For the same molecule, the growth inhibition is 2% in assay [3] (setting [7]); 47% in assay [3] (setting [8]); 45.5% in assay [3] (at 50.0 µM); 3% in assay [4] (setting [7]); 28% in assay [4] (setting [8]); -108% in assay [4] (at 50.0 µM). The growth inhibition was -3% in assay [5] (setting [7]); 28% in assay [5] (setting [8]); 85.5% (active) in assay [5] (at 50.0 µM); 3% in assay [6] (setting [7]); 69% in assay [6] (setting [8]); 71.8% (active) in assay [6] (at 50.0 µM).

For the origin of these results see PubChem BioAssay (NCI).
